# Experimental data: PubChem BioAssay
# Activity calls are given as the source filed them.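 Rule for the calls, unless noted: active = fluorescence slope higher than the sample average by over 3 SD (cut at about -0.22 in these data, passing the limit was not always enough); inactive = the rest.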
# Assays:
# [1] = inhibitors of TNFa-induced NFkB p65 translocation, primary screen, imaging, HUVEC, MLSMR starter and 10KST1 sets (AID 438;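 active = inhibition above 20% together with a positive visual image hit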;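 note: compound added about 3h40 before a 20 min TNFalpha stimulation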;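 for inhibition: signal is the nuclear over cytoplasmic p65 intensity ratio per well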); details: HUVEC TNFa-induced p65 nuclear translocation; cell count: measured here: nuclei count (cytotoxicity indicator), at 2.08 µM; inhibition: at 2 µM, stronger effect = higher value, 0% TNFa-plus-vehicle, 100% no-TNFa wells
# [2] = reduction of polyQ htt aggregates in cells – imaging, exon1htt(103Q)mCFP cells, high-content imaging, primary screen (AID 483;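 active = visual image review flags a hit and inhibition of aggregation exceeds 20%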;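 note: compound exposure lasted 3 days before fixation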;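 for nuclei count: percent of the per-plate median nuclei count of sample wells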); details: exon1htt(103Q)mCFP cell line, aggregate imaging, at 2 µM; inhibition of aggregation: stronger effect = higher value; nuclei count: measured here: cell count, toxicity
# [3] = endothelial E-selectin expression blockers – imaging, HUVEC, immunofluorescence, MLSMR starter and 10KST1 sets, primary screen (AID 487;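 active = visually confirmed hit in the image check and inhibition above 20%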;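 for inhibition: signal is fraction of cell area covered by stained E-selectin grains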;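 for nuclei count: 100% = median nuclei count of all wells on the same plate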); details: HUVEC TNFalpha-induced E-selectin immunofluorescence imaging, at 2 µM; inhibition: stronger effect = higher value; nuclei count: measured here: cell number, toxicity
# [4] = biological target: Voltage-gated potassium channel subunit beta-2 (Rattus norvegicus) (UniProt P62483); experiment: inhibitors of rat Kvbeta2 reductase activity – biochemical, NADPH fluorescence, primary screen (AID 622); details: recombinant KvBeta, 4-cyanobenzaldehyde reduction, at 10 µM, stronger effect = higher value;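 note: slope of raw intensity against log time taken from 70 to 1610 s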
# Sequence of Voltage-gated potassium channel subunit beta-2 (Rattus norvegicus) (P62483 whole entry, looked up): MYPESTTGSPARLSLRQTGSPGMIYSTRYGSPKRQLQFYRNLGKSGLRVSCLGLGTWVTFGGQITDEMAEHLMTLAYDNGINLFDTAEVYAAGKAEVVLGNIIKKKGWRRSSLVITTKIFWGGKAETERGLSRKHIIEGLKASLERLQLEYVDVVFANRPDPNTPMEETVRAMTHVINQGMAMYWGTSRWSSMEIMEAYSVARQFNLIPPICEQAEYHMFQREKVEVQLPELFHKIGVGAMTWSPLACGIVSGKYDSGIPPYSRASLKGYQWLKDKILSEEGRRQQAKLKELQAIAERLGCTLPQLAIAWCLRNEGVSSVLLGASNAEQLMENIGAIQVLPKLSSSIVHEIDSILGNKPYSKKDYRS
# [5] = biological target: Voltage-gated potassium channel subunit beta-2 (Rattus norvegicus) (UniProt P62483); experiment: enhancers of rat Kvbeta2 NADPH turnover – biochemical, NADPH fluorescence, primary screen (AID 623;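 active = NADPH fluorescence slope more negative than the mean of all samples by about 3 SD, 99.7% confidence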;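 note: fluorescence intensity change per second fitted from 20 to 320 s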); details: Recombinant KvBeta, NADPH fluorescence decrease slope, 10 min; at 10 µM; stronger effect = lower value
# [6] = biological target: Alpha-2C adrenergic receptor (Homo sapiens) (UniProt P18825); experiment: compounds altering alpha2C-coupled GIRK flux – cell-based, HEK293 alpha2C/GIRK1/2, thallium flux, primary screen (AID 624;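 active = fluorescence slope after compound addition differing from the mean of all screened samples at 99.7% confidence, in either direction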;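 note: slope of fluorescence ratio to pre-addition baseline per second over 15 to 24 s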); details: thallium flux BTC fluorescence, at 10 µM, actives lie on both sides
# Sequence of Alpha-2C adrenergic receptor (Homo sapiens) (P18825 whole entry, looked up): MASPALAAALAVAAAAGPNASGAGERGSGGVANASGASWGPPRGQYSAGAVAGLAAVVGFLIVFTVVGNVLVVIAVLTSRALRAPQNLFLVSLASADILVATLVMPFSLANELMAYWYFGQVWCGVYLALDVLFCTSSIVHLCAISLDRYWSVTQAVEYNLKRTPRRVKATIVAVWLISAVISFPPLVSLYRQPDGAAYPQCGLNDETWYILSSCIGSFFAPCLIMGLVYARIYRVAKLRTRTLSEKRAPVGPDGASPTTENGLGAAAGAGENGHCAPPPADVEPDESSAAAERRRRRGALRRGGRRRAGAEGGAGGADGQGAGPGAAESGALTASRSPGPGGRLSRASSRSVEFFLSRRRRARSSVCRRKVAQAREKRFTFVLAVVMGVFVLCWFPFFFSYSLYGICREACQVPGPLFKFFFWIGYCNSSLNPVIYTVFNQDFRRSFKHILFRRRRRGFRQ
# [7] = blockers of RIG-like receptor reporter activation – cell-based, Sendai virus stimulus, luciferase, 10K MLSCN set, TLR/RLR signaling modifier project, primary screen (AID 602276;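 active = inhibition at or above 50% at 10 µM; inactive = inhibition below 50%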;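 note: firefly luciferase from ISG56 promoter only with Renilla not read in this screen; 0% = Sendai virus plus DMSO and 100% = medium plus DMSO without virus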); details: HEK293 RL24 IRF3 luciferase reporter, at 10 µM, stronger effect = higher value
# [8] = TLR3 IRF3 reporter activation blockers – cell-based, poly I:C stimulus, luciferase, 10K MLSCN set, primary screen (AID 602277;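 active = inhibition of the reporter signal at or above 50%; inactive = inhibition below 50%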); details: HEK293-TLR3 RL24 IRF3 luciferase reporter, at 10 µM, stronger effect = higher value
SMILES,cell count [1],inhibition [1],inhibition of aggregation [2],nuclei count [2] [%],inhibition [3],nuclei count [3] [%],fluorescence slope [4],NADPH fluorescence slope [5],slope [6],inhibition [7],inhibition [8]
CCOC(=O)c1cc2sc(C)cc2n1CC(=O)Nc1cccc(C)c1C,556,7.5% (inactive),23.7% (inactive),109,-44.9% (inactive),116,-0.342 (inactive),-3.2e-05 (inactive),0.00758 (inactive),-2.4% (inactive),12.7% (inactive)
CCOC(=O)c1ccc(NC(=O)COc2ccc(-n3cnnn3)cc2)cc1,354,-0.5% (inactive),-2.9% (inactive),60.6,5% (inactive),102,-0.405 (inactive),-1.2e-05 (inactive),0.00538 (inactive),1.41% (inactive),11.4% (inactive)
COc1cc(C2N=C(c3ccccc3)NO2)cc(Br)c1O (centres undefined),770,4.6% (inactive),-13.7% (inactive),94.3,-121% (inactive),108,-0.546 (inactive),2.2e-05 (inactive),0.00675 (inactive),-15.8% (inactive),-15.1% (inactive)
COC(=O)c1ccsc1NC(=O)CN1C(=O)CCC1=O,479,-5.9% (inactive),2.9% (inactive),86.8,-15.8% (inactive),100,-0.476 (inactive),-3.2e-05 (inactive),0.0049 (inactive),-11.8% (inactive),-9.21% (inactive)
COc1ccc(S(=O)(=O)N2CCN(CC(=O)Nc3ccc(C)c(F)c3)CC2)cc1,339,-8.1% (inactive),-0.4% (inactive),115,-4.2% (inactive),80.5,-0.518 (inactive),1.2e-05 (inactive),0.00517 (inactive),18.5% (inactive),23.8% (inactive)
COc1ccccc1CC1(C)NC(=O)N(CC(=O)Nc2cc(C)on2)C1=O (centres undefined),471,-14.8% (inactive),14.1% (inactive),88.8,-28.8% (inactive),158,-0.598 (inactive),-2.5e-05 (inactive),0.006 (inactive),9.53% (inactive),16.4% (inactive)
COc1cccc(NC(=O)COC(=O)c2cccnc2)c1,354,-1.6% (inactive),-3.6% (inactive),105,-15.5% (inactive),108,-0.503 (inactive),-6.6e-05 (inactive),0.0053 (inactive),20.2% (inactive),19.2% (inactive)
CC(=O)C(Sc1ncnc2c1nnn2-c1ccc(F)cc1)C(=O)N(C)C (centres undefined),464,-2.2% (inactive),2.3% (inactive),89.3,-51.7% (inactive),114,-0.492 (inactive),-1.7e-05 (inactive),0.00752 (inactive),-3.3% (inactive),-23.2% (inactive)
O=C(CN1CCN(Cc2ccccc2F)C1=O)NCc1cccnc1,674,-9.2% (inactive),18.1% (inactive),93.5,-69.2% (inactive),115,-0.502 (inactive),2.9e-05 (inactive),0.00712 (inactive),7.76% (inactive),7.56% (inactive)
COc1ccc(NC(=O)CC2Sc3ncnn3C2=O)cc1 (centres undefined),632,-5% (inactive),-9.2% (inactive),128,-65.3% (inactive),126,-0.567 (inactive),-4e-05 (inactive),0.0059 (inactive),8.74% (inactive),16.8% (inactive)
COCCOC(=O)c1[nH]c2c(c1C)C(=O)CC(c1ccc(N(C)C)cc1)C2 (centres undefined),342,-4.6% (inactive),-19% (inactive),105,21.3% (inactive),83.3,-0.534 (inactive),1.4e-05 (inactive),0.00456 (inactive),-15.6% (inactive),-26.9% (inactive)
CCN(CC)c1ccc(/C=N/n2nnnc2N)c(O)c1,428,-1.1% (inactive),-13.8% (inactive),101,-29.5% (inactive),130,-0.413 (inactive),6.9e-05 (inactive),0.00627 (inactive),4.84% (inactive),1.57% (inactive)
CCOCCCNC(=O)C1CCC(CNS(=O)(=O)c2cccc3nsnc23)CC1 (centres undefined),808,6.8% (inactive),-28.4% (inactive),103,-19.9% (inactive),119,-0.476 (inactive),-4.4e-05 (inactive),0.00547 (inactive),8.12% (inactive),22.9% (inactive)
CC(=O)N1CCN(S(=O)(=O)c2cccc(C(=O)Nc3ccc4c(c3)CCC4)c2)CC1,442,10.5% (inactive),-6.6% (inactive),118,-54.2% (inactive),111,-0.385 (inactive),-4e-05 (inactive),0.00306 (inactive),9.87% (inactive),1.5% (inactive)
